Measurements: PubChem BioAssay (NCI)
Several values for one entry are separate records, joined by “and”; a condition that tells them apart may be missing. Equal values may be shown once. This is part of a sample that, as a whole, favours compounds with a hit. Of some 79,000 tested, about 15% had one in any assay. Activity calls are given as the source filed them. No stated cut-off is given here; in the data, active means growth inhibition above about 70%; inactive means the rest.

Experiments:
[1] = NCI Yeast Anticancer Drug Screen. Data for the rad50 strain (AID 155);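 further: 0% = growth of vehicle-only cultures of the same strain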; conditions: S. cerevisiae rad50 strain growth inhibition; at 50.0 µM; active compounds read high
Procedure, shortened: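 A DNA repair-deficient yeast mutant serves as the test organism; compound-induced growth inhibition is calculated against vehicle-treated cells.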

[2] = NCI Yeast Anticancer Drug Screen. Data for the mec2-1 strain (AID 157); conditions: S. cerevisiae mec2-1 strain, at 50.0 µM, active compounds read high
Procedure, shortened: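 Cells of the genetically defined mec2-1 yeast strain are incubated with test compound. Inhibition of growth is calculated against vehicle-treated controls.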

[3] = NCI Yeast Anticancer Drug Screen. Data for the sgs1 mgt1 strain (AID 161);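 further: 0% = growth of cultures given vehicle only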; conditions: S. cerevisiae sgs1 mgt1 strain, at 50.0 µM, active compounds read high
Procedure, shortened: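 Mutant yeast exposed to compound; growth scored against vehicle-only wells.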

[4] = NCI Yeast Anticancer Drug Screen. Data for the cln2 rad14 strain (AID 165);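 further: 0% = growth equal to vehicle treated cultures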; conditions: S. cerevisiae cln2 rad14 strain, at 50.0 µM, active compounds read high
Procedure, shortened: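 The screen exposed genetically defined yeast (cln2 rad14) to test compounds and scored growth inhibition relative to vehicle-treated controls.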

[5] = NCI Yeast Anticancer Drug Screen. Data for the bub3 strain (AID 167); conditions: S. cerevisiae bub3 mutant strain, at 50.0 µM, active compounds read high
Procedure, shortened: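 Inhibition values come from growth of compound-treated mutant yeast normalised to vehicle-treated controls.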

[6] = NCI Yeast Anticancer Drug Screen. Data for the mlh1 rad18 strain (AID 175); conditions: S. cerevisiae mlh1 rad18 strain growth inhibition; at 50.0 µM; active compounds read high
Procedure, shortened: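 Compound-treated yeast growth, normalised to vehicle controls. Strain bears defined DNA repair mutations.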

Measured: growth inhibition

[C-]#[O+].[C-]#[O+].[C-]#[O+].[C-]#[O+].[C-]#[O+].[C-]#[O+].[C-]#[O+].[C-]#[O+].[C-]#[O+].[C-]#[O+].[Mn].[Mn]
inactive: [1] -21.1% | [2] -12.6% | [3] -15.2% | [4] -71.6% | [5] 4.45% | [6] -25.9%

CCCC(=O)O.[Ni]
inactive: [1] 8.1% | [2] -4.05% | [3] -6% | [4] -39.9% | [5] -20.2% | [6] -2.7%

Cc1ccc2c(O)c3c(cc2c1)C(=O)c1c2c(cc(O)c1C3=O)C1(C)OC(O2)C(O)C(N(C)C)C1O (configuration not stated)
active: [1] 86.7% | [2] 87.9% | [3] 90.9% | [4] 87.7% | [5] 87.8% | [6] 85.5%

Cc1ccc(OP(=O)(Oc2ccc(C)c(C)c2)Oc2ccc(C)c(C)c2)cc1C
inactive: [1] -3.7% | [2] -8.55% | [3] -9.15% | [4] -8.95% | [5] 5.2% | [6] -17%

CC(OC(N)=O)C(F)(F)C(F)F (configuration not stated)
inactive: [1] -26.6% | [2] -9.15% | [3] 1.35% | [4] -39.2% | [5] -12.8% | [6] -1.85%

CC1(Cl)CC2C(CC1Sc1nnnn1-c1ccccc1)C2(C)C (configuration not stated)
inactive: [1] -7.45% | [2] -35.2% | [3] -7.2% | [4] -20.6% | [5] -18.4% | [6] -7.2%

[CH3][Sn]([CH3])([Cl])[S]CCN
inactive: [1] 29.6% | [2] 32.5% | [3] -5.55% | [4] 1.25% | [5] -15.4% | [6] 18.6%

O=[As](O)(O)c1ccc2nc3cc([As](=O)(O)O)ccc3nc2c1
inactive: [1] -11.1% | [2] -3% | [3] -20.4% | [4] 3.8% | [5] 2.35% | [6] -30.9%

Cc1nc(N)nc(N)c1CCCOc1ccc(NC(=O)c2cccc(S(=O)(=O)F)c2)cc1
inactive: [1] 33.2% | [2] 25.9% | [3] 15.4% | [4] 19.2% | [5] -4.45% | [6] 30.4%

CC(Cl)(Cl)[N+](=O)[O-]
inactive: [1] 33.7% | [2] -22.5% | [3] -8.05% | [4] -60.1% | [5] -10.2% | [6] 21.1%

C[CH2][Sn]([CH2]C)([O]C(=O)c1ccc(F)cc1)[O]C(=O)c1ccc(F)cc1
inactive: [1] 30.5% | [2] 17.7% | [3] 38.5% | [4] 15.1% | [5] 15.2% | [6] 17.6%

CCN(CC)C(=O)N1CN(c2ccccc2)C2(CCN(CCCSc3ccc(F)cc3)CC2)C1=O
inactive: [1] 13.5% | [2] 0.65% | [3] 15.8% | [4] 12.4% | [5] 48.4% | [6] 20.6%

CN1c2ccccc2NP1(=S)c1ccccc1 (configuration not stated)
active: [2] 80% | [3] 95.2% | [6] 83.2%
inactive: [1] 69.5% | [4] 40.5% | [5] 55.9%

CCN(CC)CCN(Cc1ccccc1)C(=O)C(O)(c1ccccc1)c1ccccc1
inactive: [1] -0.4% | [2] -23.6% | [3] -4.05% | [4] -39.4% | [5] -1.5% | [6] -24.6%

O=P1(N(CCCl)CCCl)OC(c2ccccc2)=CCN1c1ccccc1 (configuration not stated)
inactive: [1] 0.6% | [2] 20.1% | [3] 57.2% | [4] 32.4% | [5] 50% | [6] 34.6%

CCCC(C)C1C(=O)N(C)C(=O)N(C)C1=O (configuration not stated)
inactive: [1] 14.2% | [2] -1% | [3] 11.4% | [4] 9.9% | [5] -4.75% | [6] 14.9%

NNC(=O)Nc1nn[nH]n1
inactive: [1] 1.75% and -6.75% | [2] 8.2% and 8.5% | [3] 10.2% and -6.75% | [4] -19.4% and 6% | [5] -15% and 12.6% | [6] 7.95% and -3.6%

COc1ccc(Cc2nccc3cc(OC)c(OC)cc23)cc1OC
inactive: [1] -4.15% and -16.3% | [2] -19.4% and -28% | [3] -6.9% and 11.4% | [4] -2.9% and -11.6% | [5] -11.7% and -7.9% | [6] -21.1% and -29.4%

[C-]#[O+].[C-]#[O+].[C-]#[O+].[C-]#[O+].[Cr].c1ccc([PH+](CC[PH+](c2ccccc2)c2ccccc2)CC[PH+](c2ccccc2)c2ccccc2)cc1
inactive: [1] 14.9% | [2] 3.75% | [3] -3.35% | [4] 32.2% | [5] 19.4% | [6] 6.2%

CN(C)C(=O)c1cc(N(CCCl)CCCl)c([N+](=O)[O-])cc1[N+](=O)[O-]
inactive: [1] -2.75% | [2] -10.1% | [3] -3.35% | [4] 2.3% | [5] -13.6% | [6] 0.3%

CCN1C[C@]2(C)CC[C@H](O)C34C1C(C[C@@H]32)[C@@]1(O)CC[C@H]2C[C@@H]4[C@@H]1[C@H]2O
inactive: [1] 19.4% | [2] 1.15% | [3] -1.45% | [4] 23.8% | [5] 6.7% | [6] 31.2%

Nc1cc(N)c([N+](=O)[O-])cc1[N+](=O)[O-]
inactive: [1] 20.8% | [2] 2.8% | [3] 14.1% | [4] 5.75% | [5] 9.8% | [6] 11.3%

O=S(=O)(O)O/N=C(\Cc1ccccc1)SC1OC(CO)C(O)C(O)C1O (configuration not stated)
inactive: [1] -2.45% | [2] -7.1% | [3] -2.55% | [4] -7% | [5] -0.75% | [6] -3.25%

[CH3][Sn]([c]1ccccc1)[c]1ccccc1
inactive: [1] -4.15% | [2] 2.5% | [3] 2.45% | [4] -11% | [5] 1.2% | [6] -21.4%

C=CC[NH-].C=CC[NH-].CC(=O)CC(C)=O.CC(=O)CC(C)=O.[Ni+2]
inactive: [1] -2.65% | [2] -6.75% | [3] -7.4% | [4] -9.35% | [5] -1.1% | [6] -3.35%

O=C1C(C(Nc2ccccc2)c2ccccc2)=C([O-])c2ccccc21.O=C1C(C(Nc2ccccc2)c2ccccc2)=C([O-])c2ccccc21.[Cu+2] (configuration not stated)
inactive: [1] -12% | [2] -1.5% | [3] -10.2% | [4] 10.5% | [5] 4.75% | [6] -0.65%

C1=C[N-]c2c3c(ccc2=C1)=CC=C[N-]3.C1=C[N-]c2c3c(ccc2=C1)=CC=C[N-]3.[Cl][Ru][Cl]
inactive: [2] 28.3% | [3] 49% | [4] 44.4% | [5] 61% | [6] 33.8%
active: [1] 70.3%

Cc1ccc(N)c(N)c1
inactive: [1] 18.6% and 6.85% | [2] -5% and -3.75% | [3] 9.3% and -3.35% | [4] 9.8% and 32.2% | [5] 7.75% and -7.95% | [6] 19% and 7.5%

CCOc1ccc(N)cc1
inactive: [1] -4.65% | [2] 10.9% | [3] -6.05% | [4] 5.85% | [5] 0.45% | [6] 8.65%

O.O=C(O)C(=O)O.[NH2-].[Zn]
inactive: [1] -14.6% | [2] 9.25% | [3] -6.5% | [4] 35.1% | [5] -2.3% | [6] -2.05%

C(/COc1cccnc1)=N\NC1=NCCN1
inactive: [1] -12.2% | [2] -29.6% | [3] -44.8% | [4] 3.7% | [5] -21.9% | [6] -35.9%

CC(=O)OC1(C)CC(C)C(=O)C(C(O)CC2CC(=O)NC(=O)C2)C1 (configuration not stated)
active: [1] 92.8% | [2] 94.3% | [3] 93.7% | [4] 92.2% | [5] 93.3% | [6] 92.3%

Nc1ccc(C(=O)Nc2ccc([As](=O)(O)O)cc2)cc1
inactive: [1] 4.35% | [2] 11.4% | [3] 7.8% | [4] -17.3% | [5] 5.4% | [6] 23.9%

[NH-]C(CO)C(=O)O.[NH-]C(CO)C(=O)O.[Pd+2] (configuration not stated)
inactive: [1] -8.55% | [2] -3.9% | [3] -6.15% | [4] -7.2% | [5] -5.95% | [6] 15.9%

[CH3][Sn]1([CH3])[O]C(=O)c2ccccc2C(=O)[O]1
inactive: [1] 6.8% | [2] 15.7% | [3] 23.6% | [4] -13.4% | [5] -13.4% | [6] -13.8%

O=C(O)CP(=O)(O)O
inactive: [1] -19% and 6.2% | [2] -8.25% and 10% | [3] -21.1% and 1.75% | [4] -2.2% and -19.4% | [5] -27.1% and 5.75% | [6] 1.2% and -2.65%

CC(CC(C)(C)[N-]CC[O-])=NCCO.O=[N+]([O-])O.[Cu+2]
inactive: [1] 10.7% | [2] 20.2% | [3] -5.7% | [4] -0.05% | [5] 26.2% | [6] 18.7%
